# Laboratory results published in PubChem BioAssay (NCATS).
# Inconclusive results are not listed. Calls of active or inactive are those of the source. Calls come from the whole dose curve; as a rule, active = well fitted inhibition curve with a large enough effect; inconclusive = small, poorly fitted or top-dose-only effect, or effect the other way; inactive = flat fitted curve, though single readings scatter.
# Biological target: ATP-dependent 6-phosphofructokinase (Trypanosoma brucei brucei) (UniProt O15648)
# Sequence (O15648 whole entry, looked up): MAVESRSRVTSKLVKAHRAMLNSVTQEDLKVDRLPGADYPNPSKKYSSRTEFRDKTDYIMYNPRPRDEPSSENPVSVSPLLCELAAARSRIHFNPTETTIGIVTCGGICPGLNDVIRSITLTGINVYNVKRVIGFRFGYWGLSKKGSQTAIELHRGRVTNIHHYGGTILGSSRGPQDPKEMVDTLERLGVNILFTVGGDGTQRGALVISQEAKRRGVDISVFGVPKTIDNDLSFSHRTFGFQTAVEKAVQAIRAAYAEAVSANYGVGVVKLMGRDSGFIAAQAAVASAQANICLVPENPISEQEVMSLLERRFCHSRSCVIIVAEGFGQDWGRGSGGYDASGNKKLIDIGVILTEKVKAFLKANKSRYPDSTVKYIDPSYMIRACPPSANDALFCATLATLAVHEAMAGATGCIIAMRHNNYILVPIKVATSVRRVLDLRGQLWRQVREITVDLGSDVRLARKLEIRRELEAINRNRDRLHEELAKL
# Test: qHTS Validation Assay to Find Inhibitors of T. brucei phosphofructokinase (AID 485368)
# Details: T. brucei PFK enzyme assay, qHTS 7-point titration; at 57.5 µM (top of the series)
# From the text: NIH Molecular Libraries Probe Production Network [MLPCN]
# NIH Chemical Genomics Center [NCGC]
# PI Name: Malcolm Walkinshaw, University of Edinburgh
# Various species of the protozoan family Trypanosomatidae are responsible for a range of serious human diseases in tropical and subtropical areas of the world. […] Many of the disorders caused by trypanosomatids are fatal if left untreated, but most currently used drugs are inefficient and toxic.
# Oxidative metabolism involving the mitochondrial tricarboxylic acid cycle and oxidative phosphorylation are repressed in these parasites, and recent RNA interference (RNAi) experiments have shown that even partial depletion of certain individual glycolytic enzymes can lead to the death of cultured parasites. One such glycolytic enzyme, phosphofructokinase (PFK), catalyzes the formation of fructose-1,6-bisphosphate (F1,6BP) and ADP from fructose-6-phosphate (F6P) and ATP, and in many metabolic circumstances makes an important contribution to the control of flux through the glycolytic pathway. As a specific glycolytic target, PFK is particularly attractive as it catalyzes the first irreversible step in glycolysis, and structural and kinetic studies have shown very substantial and essential differences from corresponding host enzymes, allowing for the discovery of parasite-selective inhibitors.
# The goal of this screen is to find small-molecule inhibitors of T. brucei PFK using a biochemical assay that measures PFK activity as a function of ADP production. A luminescence-based assay for T. brucei PFK activity has been developed which uses luciferase to detect production of ADP. Traditional luciferase-based nucleotide detection reagents rely on ATP production as a direct substrate for the luciferase reaction; however, PFK catalyzes the transfer of a phosphate from ATP to F6P, resulting in the net depletion of ATP. To directly measure the ADP product of the PFK reaction, we used the ADP-Glo detection kit (Promega), which utilizes two separate reactions to 1) deplete all remaining uncatalyzed ATP and 2) convert all remaining ADP to ATP, which is then detected through a traditional luciferase-coupled reaction. Compounds were screened as a concentration-titration series that ranged from 57 uM to 0.7 nM.
# NCGC Assay Protocol Summary:
# Substrate buffer was dispensed into white, solid 1536-well plates at 3uL/well in 0.1M triethanolamine (TEA) buffer, pH 8.0, containing final concentrations of 5 mM MgCl2, 0.01% Tween20, 0.5 mM fructose-6-phosphate (F6P) and 0.1mM ATP. Then, 23 nL of compounds or DMSO were delivered to each well using a pin tool. One uL T. brucei PFK (0.1M TEA, 0.01% Tween20, 0.1% bovine serum albumin (BSA) and 1.25nM PFK, final concentrations) was then dispensed, and plates were incubated at room temperature for 45 min. The luminescent detection reagent, ADP-Glo (Promega), was then added in two steps: the first reagent, ADP-Glo (which converts remaining uncatalyzed ATP), was added at 2.5uL/well and incubated for ten minutes at room temperature, and the second component, Kinase Detection reagent (which converts ADP to ATP as a substrate for luciferase-based luminescence), was added immediately after at 5uL/well, followed by one final ten minute room temperature incubation. The plates were measured on a ViewLux plate reader for luminescent signal using a clear filter with a one second exposure. The %Activity was determined from the corrected luminescence values. As no specific T. brucei PFK inhibitors have been identified in the literature, 1x (1.25nM) and 0x PFK enzyme controls (untreated) were included to normalize %Activity of identified inhibitors; 0x enzyme values corresponded to 100%Activity (full inhibition), while 1x PFK enzyme values were used to normalize 0%Activity (no inhibition).
# Concentration-response curves were fitted to the signals arising from the resulting luminescence. […]
row,Structure (SMILES),outcome
1,Oc1ccc2c3c1O[C@H]1c4[nH]c5c(c4C[C@@]4(O)[C@@H](C2)N(CC2CC2)CC[C@]314)C[C@@]1(O)[C@H]2Cc3ccc(O)c4c3[C@@]1(CCN2CC1CC1)[C@H]5O4,inactive
2,CC[C@@H](C(N)=O)N1CCCC1=O,inactive
3,C[C@@H]1O[C@H](C[N+](C)(C)C)C[C@H]1O,inactive
4,CCCN(CCC)[C@@H]1CCc2ccc(O)cc2C1,inactive
5,C[C@]12CCC3C(CC[C@H]4C[C@H](O)CC[C@]34C)C1CC[C@@H]2C(=O)CO (stereo partly specified),inactive
6,CN1C2CCC1CC(OC(=O)c1cc(Cl)cc(Cl)c1)C2 (stereo unspecified),inactive
7,C[C@@H](N)Cc1cnc[nH]1,inactive
8,Clc1cnc(Oc2ccc(Oc3ncc(Cl)cc3Cl)cc2)c(Cl)c1,inactive
9,C[N+]1(C)C2CCC1CC(OC(=O)C(CO)c1ccccc1)C2 (stereo unspecified),inactive
10,O=C(O)[C@@H]1CCN1,inactive
11,CCCCc1ccc(C(=O)O)nc1,inactive
12,Cc1c(C(=O)c2cccc3ccccc23)c2cccc3c2n1[C@H](CN1CCOCC1)CO3,inactive
13,C[N+]1(C)C2CC(OC(=O)[C@H](CO)c3ccccc3)CC1C1OC12 (stereo partly specified),inactive
14,O=C(Cc1ccc(Cl)c(Cl)c1)N1CCCCC1CN1CCCC1 (stereo unspecified),inactive
15,O=C(O)Cc1cnc[nH]1,inactive
16,NC(CP(=O)(O)O)C(=O)O (stereo unspecified),inactive

row,Structure (SMILES),outcome
1,NCCc1c[nH]c2ccc(O)cc12,inactive
2,S=C(NC1CCCCC1)N1CCC(c2cnc[nH]2)CC1,inactive
3,CCCN1CCO[C@@H]2c3cc(O)ccc3OC[C@H]21,inactive
4,COC(=O)[C@@H](N)CCCN=C(N)N[N+](=O)[O-],inactive
5,COc1cc(C(O)CN)ccc1O (stereo unspecified),inactive
6,NC(=NCCC[C@H](N)C(=O)O)N[N+](=O)[O-],inactive
7,CCCN1CCC[C@H](c2cccc(O)c2)C1,inactive
8,O=C(N[C@H]1CN2CCC1CC2)c1ccc(Cl)cc1,inactive
9,CS(=N)(=O)CC[C@H](N)C(=O)O (stereo partly specified),inactive
10,O=C(O)CC[N+](=O)[O-],inactive
11,NC1CC1c1ccccc1 (stereo unspecified),inactive
12,CNCCc1c[nH]c2ccc(O)cc12,inactive
13,NC(CCP(=O)(O)O)C(=O)O (stereo unspecified),inactive
14,CC[C@@]1(O)C(=O)OCc2c1cc1n(c2=O)Cc2cc3ccccc3nc2-1,inactive
15,c1ccc(C2(c3ccccc3)CC2C2=NCCN2)cc1 (stereo unspecified),inactive
